The supplement of paper PMC8728848
Shown is part of a subset that was picked to be rich in the strongest signals.

Experiments:
Assay in all cases: glycan array binding signal (z-score within array); higher = stronger binding
Settings in all cases: glycan notation: IUPAC condensed, linker removed
[1] = target: Fuc(a1-2)Gal(b1-3)GlcNAc(b1-3)GalNAc
Procedure, shortened: (§1)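 From the Consortium for Functional Glycomics database, 3228 arrays were curated, keeping only those whose protein sequence was available. Binding is given as a within-array Z-score averaged across arrays sharing a protein sequence and across linkers. Negative Z-scores can be read as non-binding.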

[2] = target: Fuc(a1-2)Gal(b1-3)[Fuc(a1-4)]GlcNAc
Procedure, shortened: as §1

[3] = target: Fuc(a1-2)Gal(b1-4)GlcNAc(b1-6)GalNAc
Procedure, shortened: as §1

[4] = target: Fuc(a1-2)Gal(b1-4)[Fuc(a1-3)]GlcNAc(b1-3)Gal(b1-4)[Fuc(a1-3)]GlcNAc(b1-3)Gal(b1-4)[Fuc(a1-3)]GlcNAc
Procedure, shortened: as §1

[5] = target: Fuc(a1-2)[Gal(a1-3)]Gal(b1-3)GlcNAc
Procedure, shortened: as §1

[6] = target: Fuc(a1-2)[Gal(a1-3)]Gal(b1-4)GlcNAc
Procedure, shortened: as §1

[7] = target: Fuc(a1-2)[Gal(a1-3)]Gal(b1-4)[Fuc(a1-3)]GlcNAc
Procedure, shortened: as §1

[8] = target: Fuc(a1-2)[GalNAc(a1-3)]Gal(b1-4)GlcNAc(b1-2)Man
Procedure, shortened: as §1

[9] = target: Fuc(a1-2)[GalNAc(b1-3)]Gal
Procedure, shortened: as §1

[10] = target: Fuc(a1-3)[Gal(b1-4)]GlcNAc(b1-3)GalNAc
Procedure, shortened: as §1

[11] = target: Gal(a1-3)Gal(b1-3)GlcNAc
Procedure, shortened: as §1

[12] = target: Gal(a1-3)Gal(b1-4)[Fuc(a1-3)]GlcNAc
Procedure, shortened: as §1

[13] = target: Gal(b1-3)Gal
Procedure, shortened: as §1

[14] = target: Gal(b1-3)GlcNAc
Procedure, shortened: as §1

[15] = target: Gal(b1-3)GlcNAc(b1-3)Gal(b1-4)GlcNAc(b1-2)[Gal(b1-3)GlcNAc(b1-3)Gal(b1-4)GlcNAc(b1-6)]Man(a1-6)[Gal(b1-3)GlcNAc(b1-3)Gal(b1-4)GlcNAc(b1-2)Man(a1-3)]Man(b1-4)GlcNAc(b1-4)[Fuc(a1-6)]GlcNAc
Procedure, shortened: as §1

[16] = target: Gal(b1-3)GlcNAc(b1-3)Gal(b1-4)GlcNAc(b1-6)[Gal(b1-3)GlcNAc(b1-3)]Gal(b1-4)Glc
Procedure, shortened: as §1

[17] = target: Gal(b1-4)Gal
Procedure, shortened: as §1

[18] = target: Gal(b1-4)GlcNAc(b1-2)Man(a1-3)[Gal(b1-4)GlcNAc(b1-2)Man(a1-6)]Man(b1-4)GlcNAc(b1-4)[Fuc(a1-6)]GlcNAc
Procedure, shortened: as §1

[19] = target: Gal(b1-4)GlcNAc(b1-2)Man(a1-3)[Gal(b1-4)GlcNAc(b1-2)Man(a1-6)][GlcNAc(b1-4)]Man(b1-4)GlcNAc(b1-4)[Fuc(a1-6)]GlcNAc
Procedure, shortened: as §1

[20] = target: Gal(b1-4)GlcNAc(b1-2)[Gal(b1-4)GlcNAc(b1-4)]Man(a1-3)[GlcNAc(b1-4)][Gal(b1-4)GlcNAc(b1-2)Man(a1-6)]Man(b1-4)GlcNAc(b1-4)GlcNAc
Procedure, shortened: as §1

[21] = target: Gal(b1-4)GlcNAc(b1-2)[Gal(b1-4)GlcNAc(b1-6)]Man(a1-6)[GlcNAc(b1-4)][Gal(b1-4)GlcNAc(b1-2)[Gal(b1-4)GlcNAc(b1-4)]Man(a1-3)]Man(b1-4)GlcNAc(b1-4)[Fuc(a1-6)]GlcNAc
Procedure, shortened: as §1

[22] = target: Gal(b1-4)GlcNAc(b1-3)Gal(b1-4)GlcNAc(b1-2)Man(a1-3)[Gal(b1-4)GlcNAc(b1-3)Gal(b1-4)GlcNAc(b1-2)Man(a1-6)]Man(b1-4)GlcNAc(b1-4)[Fuc(a1-6)]GlcNAc
Procedure, shortened: as §1

[23] = target: Gal(b1-4)GlcNAc(b1-3)Gal(b1-4)GlcNAc(b1-3)Gal(b1-4)GlcNAc(b1-3)Gal(b1-4)GlcNAc(b1-2)Man(a1-3)[Gal(b1-4)GlcNAc(b1-3)Gal(b1-4)GlcNAc(b1-3)Gal(b1-4)GlcNAc(b1-3)Gal(b1-4)GlcNAc(b1-2)Man(a1-6)]Man(b1-4)GlcNAc(b1-4)GlcNAc
Procedure, shortened: as §1

[24] = target: Gal(b1-4)GlcNAc(b1-3)Gal(b1-4)GlcNAc(b1-3)Gal(b1-4)GlcNAc(b1-3)Gal(b1-4)GlcNAc(b1-2)Man(a1-3)[Gal(b1-4)GlcNAc(b1-3)Gal(b1-4)GlcNAc(b1-3)Gal(b1-4)GlcNAc(b1-3)Gal(b1-4)GlcNAc(b1-2)Man(a1-6)]Man(b1-4)GlcNAc(b1-4)[Fuc(a1-6)]GlcNAc
Procedure, shortened: as §1

[25] = target: Gal(b1-4)GlcNAc(b1-3)Gal(b1-4)GlcNAc(b1-3)Gal(b1-4)GlcNAc(b1-3)Gal(b1-4)GlcNAc(b1-3)Gal(b1-4)GlcNAc(b1-2)Man(a1-3)[Gal(b1-4)GlcNAc(b1-3)Gal(b1-4)GlcNAc(b1-3)Gal(b1-4)GlcNAc(b1-3)Gal(b1-4)GlcNAc(b1-3)Gal(b1-4)GlcNAc(b1-2)Man(a1-6)]Man(b1-4)GlcNAc(b1-4)[Fuc(a1-6)]GlcNAc
Procedure, shortened: as §1

[26] = target: Gal(b1-4)GlcNAc(b1-3)Gal(b1-4)GlcNAc(b1-3)Gal(b1-4)GlcNAc(b1-3)Gal(b1-4)GlcNAc(b1-3)Gal(b1-4)GlcNAc(b1-2)[Gal(b1-4)GlcNAc(b1-3)Gal(b1-4)GlcNAc(b1-3)Gal(b1-4)GlcNAc(b1-3)Gal(b1-4)GlcNAc(b1-3)Gal(b1-4)GlcNAc(b1-6)]Man(a1-6)[Gal(b1-4)GlcNAc(b1-3)Gal(b1-4)GlcNAc(b1-3)Gal(b1-4)GlcNAc(b1-3)Gal(b1-4)GlcNAc(b1-3)Gal(b1-4)GlcNAc(b1-2)Man(a1-3)]Man(b1-4)GlcNAc(b1-4)[Fuc(a1-6)]GlcNAc
Procedure, shortened: as §1

[27] = target: Gal(b1-4)GlcNAc(b1-3)GalNAc
Procedure, shortened: as §1

[28] = target: Gal3S6S(b1-4)GlcNAc6S
Procedure, shortened: as §1

[29] = target: Gal6P(b1-4)GlcNAc
Procedure, shortened: as §1

[30] = target: GalNAc(b1-3)GlcNAc
Procedure, shortened: as §1

B1: AFL5 (Aspergillus fumigatus), Q4WB00 (protein)
chain: MDNFMEMTKKLGHQPELLRLRALDATYDDALEGKLVVAPLDMSEPGKKILDSGTADGTWLRNVRSKQSVPHDYYGSDVEGELFPKDPDGITYFAHSFKDPWPQQYLGFFDLVHIRGSLAGSAPEGPAPVIQNLTTLLKPGGWVQLMEMNAFSPPPNGPAMTDFAKMASEMFTGIGVGDFANNNKSMLEDAGLKNVQEKRVIVNLGKKAKPELHDQSIHGVTGPIVPLTSVARTVKSSFTGEQLDALPARVKEELETEGGQVEMIIAFGQKA
[1]
  glycan array binding signal (z-score): -0.31
[2]
  glycan array binding signal (z-score): -0.036
[3]
  glycan array binding signal (z-score): -0.782
[4]
  glycan array binding signal (z-score): -0.555
[5]
  glycan array binding signal (z-score): -0.252
[6]
  glycan array binding signal (z-score): -0.456
[7]
  glycan array binding signal (z-score): -0.109
[8]
  glycan array binding signal (z-score): -0.322
[9]
  glycan array binding signal (z-score): -0.258
[10]
  glycan array binding signal (z-score): -0.016
[11]
  glycan array binding signal (z-score): -0.285
[12]
  glycan array binding signal (z-score): 21.5
[13]
  glycan array binding signal (z-score): -0.063
[14]
  glycan array binding signal (z-score): -0.272
[15]
  glycan array binding signal (z-score): 1.17
[16]
  glycan array binding signal (z-score): -0.412
[17]
  glycan array binding signal (z-score): -0.502
[18]
  glycan array binding signal (z-score): 0.004
[19]
  glycan array binding signal (z-score): -0.411
[20]
  glycan array binding signal (z-score): -0.134
[21]
  glycan array binding signal (z-score): 3.2
[22]
  glycan array binding signal (z-score): 1.35
[23]
  glycan array binding signal (z-score): 0.075
[24]
  glycan array binding signal (z-score): 1.69
[25]
  glycan array binding signal (z-score): 1.46
[26]
  glycan array binding signal (z-score): 1.6
[27]
  glycan array binding signal (z-score): -0.561
[28]
  glycan array binding signal (z-score): 0.29
[29]
  glycan array binding signal (z-score): -0.398
[30]
  glycan array binding signal (z-score): -0.465
